Unmarked numbers belong to inactive results.
What follows are compounds tested on Madurella mycetomatis MM55 (assay: growth relative to untreated control; higher = less inhibition, active = 20 or less). Conditions: 25 µM.
Experimental: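 Hyphal fragments of M. mycetomatis MM55 or F. senegalensis CBS197.79 in RPMI 1640/MOPS were exposed to each MMV COVID Box or Global Health Priority Box compound at 100 or 25 µM for 7 days at 37 °C. Viability was read with MTS (490 nm, M. mycetomatis) or resazurin (600 nm, F. senegalensis), background-corrected with a medium-only control and expressed as % growth relative to the untreated growth control. Inhibition of more than 80% was taken as growth inhibition.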

First: COc1ccc(-c2cnc3c(-c4ccccc4)c(-c4ccccc4)nn3c2N)cc1OC
Second: Cc1ccc(-c2noc(-c3ccccc3)n2)cc1
The growth of the first is higher: 86.3% for the first, 43.1% for the second.

Going from `CNC(=O)c1cc(-c2n[nH]c3ccc(-c4nc(C5CCCN5)n[nH]4)cc23)ccc1F` (stereo not given) to `O=C(NCCN1CCCC1)c1ccc(Nc2nccc(-c3ccc(Cl)cc3)n2)cc1`, the growth falls from 98.4% to 50.5%.

First: CN(C)CCN1CCCN(c2ccnc3ccsc23)CC1
Second: CCN1CCN(C2CCN(C(=O)COc3ccc(-c4ccccc4F)cc3)CC2)CC1
The growth of the first is lower: 76% for the first, 105% for the second.

Going from `COC(=O)C1=C(C)NC(C)=C(C(=O)OC)C1c1ccccc1[N+](=O)[O-]` to `CC(C)C[C@H](NC(=O)[C@@H](NC(=O)c1cccc(-c2ccccc2)n1)[C@@H](C)O)B(O)O`, the growth rises from 89.7% to 99.4%.

Going from `O=C(Nc1ncccc1O)c1ccc(Cn2cccn2)cc1` to `O=C(Nc1ncccc1O)c1ccc(S(=O)(=O)NCCc2cccs2)cc1`, the growth rises from 93.2% to 128%.

Going from `CN(C)c1ncc2nc(Nc3cc(Cl)cc(C(F)(F)F)c3)n(C3CCNCC3)c2n1` to `O=c1[nH]ccc2nc(N[C@@H]3CCNC3)nc(Nc3ccc4c(c3)S(=O)(=O)CC4)c12`, the growth falls from 86.2% to 62.9%.

First: Oc1ccccc1CCNC1CCc2ccc(F)cc21 (stereo not given)
Second: CCCCc1nc(Cl)c(CO)n1Cc1ccc(-c2ccccc2-c2nn[nH]n2)cc1
The growth of the first is lower: 32.8% for the first, 103% for the second.

Compared with `O=c1[nH]c2ccccc2n1CCCN1CCN(C(c2ccccc2)c2ccccc2)CC1`, `CC(C)Nc1cccnc1N1CCN(C(=O)c2cc3cc(NS(C)(=O)=O)ccc3[nH]2)CC1` is higher in growth: 91.1% for the first, 104% for the second.

With `CCOc1ccc(Cc2nccc3cc(OCC)c(OCC)cc23)cc1OCC` the growth was 80.9%.

With `CC[C@@H]([C@H](C)O)n1ncn(-c2ccc(N3CCN(c4ccc(OC[C@@H]5CO[C@@](Cn6cncn6)(c6ccc(F)cc6F)C5)cc4)CC3)cc2)c1=O` the growth was 6.56% (active).
With `CN1CCC[C@@H]1CCO[C@](C)(c1ccccc1)c1ccc(Cl)cc1` the growth was 11.1% (active).
`O[C@@H](c1cc(C(F)(F)F)nc2c(C(F)(F)F)cccc12)[C@H]1CCCCN1` was tested, and the growth was 5.4% (active).

Same assay, conditions: 100 µM

Going from `COc1ccc(-c2cnc3c(-c4ccccc4)c(-c4ccccc4)nn3c2N)cc1OC` to `Cc1ccc(-c2noc(-c3ccccc3)n2)cc1`, the growth rises from 70.2% to 90.5%.

First: CNC(=O)c1cc(-c2n[nH]c3ccc(-c4nc(C5CCCN5)n[nH]4)cc23)ccc1F (stereo not given)
Second: O=c1[nH]ccc2nc(N[C@@H]3CCNC3)nc(Nc3ccc4c(c3)S(=O)(=O)CC4)c12
The growth of the first is lower: 71.5% for the first, 104% for the second.

First: CN(C)CCN1CCCN(c2ccnc3ccsc23)CC1
Second: CCN1CCN(C2CCN(C(=O)COc3ccc(-c4ccccc4F)cc3)CC2)CC1
The growth of the first is higher: 79.5% for the first, 41.1% for the second.

Compared with `O=C(Nc1ncccc1O)c1ccc(Cn2cccn2)cc1`, `O=C(Nc1ncccc1O)c1ccc(S(=O)(=O)NCCc2cccs2)cc1` is lower in growth: 123% for the first, 70.6% for the second.

Compared with `Oc1ccccc1CCNC1CCc2ccc(F)cc21` (stereo not given), `CCCCc1nc(Cl)c(CO)n1Cc1ccc(-c2ccccc2-c2nn[nH]n2)cc1` is higher in growth: 34% for the first, 88.8% for the second.

Going from `CC(C)C[C@H](NC(=O)[C@@H](NC(=O)c1cccc(-c2ccccc2)n1)[C@@H](C)O)B(O)O` to `CC(C)Nc1cccnc1N1CCN(C(=O)c2cc3cc(NS(C)(=O)=O)ccc3[nH]2)CC1`, the growth rises from 88.5% to 96.3%.

`CCOc1ccc(Cc2nccc3cc(OCC)c(OCC)cc23)cc1OCC` showed a growth of 83%.

With `CC[C@@H]([C@H](C)O)n1ncn(-c2ccc(N3CCN(c4ccc(OC[C@@H]5CO[C@@](Cn6cncn6)(c6ccc(F)cc6F)C5)cc4)CC3)cc2)c1=O` the growth was 9.91% (active).
`O=C(NCCN1CCCC1)c1ccc(Nc2nccc(-c3ccc(Cl)cc3)n2)cc1` was tested, and the growth was 5.82% (active).
For `COC(=O)C1=C(C)NC(C)=C(C(=O)OC)C1c1ccccc1[N+](=O)[O-]`, the growth was 4.04% (active).
With `CN(C)c1ncc2nc(Nc3cc(Cl)cc(C(F)(F)F)c3)n(C3CCNCC3)c2n1` the growth was 5.43% (active).
In the case of `CN1CCC[C@@H]1CCO[C@](C)(c1ccccc1)c1ccc(Cl)cc1`, the growth is reported as 4.37% (active).
`O=c1[nH]c2ccccc2n1CCCN1CCN(C(c2ccccc2)c2ccccc2)CC1` was tested, and the growth was 5.01% (active).
For `O[C@@H](c1cc(C(F)(F)F)nc2c(C(F)(F)F)cccc12)[C@H]1CCCCN1`, the growth was 4.2% (active).
